An excerpt weighted towards active compounds, which were near 2.2% of everything screened.
aSyn yeast inh – alpha-synuclein toxicity inhibition in yeast. Yeast expressing alpha-synuclein, growth rescue, BacTiter-Glo, 24 h. Potency, µM (highest dose often 46.1 µM), inactives show at the highest dose growth rescue (activation), usual class: activators. 370,000 compounds, 0.14% hits. AID 652106; note: % of control where 0% means no effect; nearly all actives have a fitted effect of over 65% in size
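Rescue of yeast growth: cells expressing toxic alpha-synuclein, induced in galactose at OD600 0.02, incubated with compound 24 h at 30 C. ATP luminescence quantified growth; inhibitors of toxicity appear as activators.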
TDP43 rescue – TDP-43 toxicity inhibition in yeast; TDP-43 expressing yeast growth rescue, BacTiter-Glo, 24 h; Potency, µM (highest dose often 46.1 µM), for inactives: at the highest dose growth rescue (activation), usual class: activators; 410,000 compounds, 1.8% hits; AID 652104; note: % of control where 0% means no effect; nearly all actives have a fitted effect of over 50% in size
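Yeast cells expressing TDP-43 under galactose induction are exposed to compounds for 24 hr at 30 deg C. BacTiter-Glo luminescence measures growth, so protective compounds score as activators.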
Mito fusion yeast – inhibitors of mitochondrial division or activators of mitochondrial fusion | 320,000 compounds, 0.23% hits | Potency, µM (series often up to 46.1 µM), without a hit: top-dose growth rescue (activation), most hits filed as activators | S. cerevisiae fusion-defective mutant growth rescue, CellTiterGlo 48 h; note: % of control where 0% means no effect; nearly all actives have a fitted effect of over 45% in size
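Luminescent cell viability in 1536-well qHTS format served as the measure of rescued growth in ts fusion-mutant S. cerevisiae cultured on non-fermentable YPEG for 48 hours at 37C.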
FUS suppressor – FUS proteinopathy suppression in yeast | S. cerevisiae FUS-expressing, growth rescue, OD600, 24 h | Potency, µM (highest dose often 76.6 µM), usual class: activators | 390,000 compounds, 0.24% hits | AID 1347120;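 note: plate controls were DMSO vehicle for no effect and reference control for full effect; nearly all actives have a fitted effect of over 55% in size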
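Steps: raffinose overnight preculture; dilution to OD 0.005 in 2% galactose minimal medium; compound addition (concentration series); 24hr at 30C, 99% humidity; absorbance read at 600 nm.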
Abeta yeast res – compounds reversing amyloid beta toxicity in yeast. yeast expressing A-beta42, growth rescue, OD600, 48 h; response scale: 0% DMSO, 100% iron-clioquinol control. Potency, µM (highest dose often 46.1 µM), hits mostly activators. 410,000 compounds, 0.063% hits; note: nearly all actives have a fitted effect of over 55% in size
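Growth rescue measured by 600 nm absorbance after 48 h yeast culture at 30 C with compound. Values normalized between DMSO and an equimolar ferric chloride plus clioquinol control.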
* = called active by the depositor; i = inactive; ? = inconclusive; . = not tested or not shown; ! = a repeat was not active; [ ] = dose if it differs, or a comment. Calls come from the whole dose curve; as a rule, active = well fitted curve in the direction sought with a large enough effect; inconclusive = small, poorly fitted or top-dose-only effect, or another doubt; inactive = no such curve, though single readings can be large; an effect the other way counts as inactive or inconclusive. Potency is the fitted concentration of half-maximal effect.

SMILES | aSyn yeast inh | TDP43 rescue | Mito fusion yeast | FUS suppressor | Abeta yeast res
O=C(CSc1nccn(-c2ccc(F)c(F)c2)c1=O)NC1CCCC1 | -11% | 25% | -1% | i | i
S=C(Nc1cccc2ccccc12)NC1CCCCC1 | 21% | 4% | 14% | i | 13µM*
Cc1ccc(C2=NOC(=O)/C2=C\c2ccccc2)cc1 | 13% | 25µM* | . | i | ?
Cc1ccc(-n2nnnc2-c2ccccc2Br)cc1 | ? | 23% | . | i | i
CCCC(=O)Nc1nc2ccc(C(=O)OCC)cc2s1 | 2% | 4% | 2% | i | i
CC(=O)/C=C1\C(=O)N(C)c2ccccc21 | 0% | . | -35% | . | .
NC(N)=N[C@@H](CCC(=O)O)C(=O)O | -2% | . | 1% | . | .
O=C(O)CC1(CC(=O)Nc2ccc3ccccc3c2)CCCCC1 | 1% | -8% | -1% | i | i
CC(C)CN(C(=O)CSc1nn(-c2ccc(Cl)cc2)c(=S)s1)C1CCS(=O)(=O)C1 (stereo not given) | 1% | -5% | 0% | ? | i
Cc1cc(C)cc(Nc2ncc3c(n2)CC(c2ccco2)CC3=O)c1 (stereo not given) | -16% | 16µM* | 24% | ? | i
Cc1ccc(Nc2nc(CSc3nnc(-c4ccc(F)cc4)n3C)cs2)cc1 | -18% | 18µM* | ? | . | i
CCOC(=O)N1CCC(N2Cc3cccc(C(=O)Nc4ccc(CC)cc4)c3C2=O)CC1 | 14% | 25µM* | 11% | i | i
Cc1nn(-c2ccccc2)c(N)c1Sc1ccccc1[N+](=O)[O-] | 13% | 16% | -4% | i | i
CCOC(=O)c1[nH]c(C)c(CCC(=O)Nc2ccccc2OCC)c1C | . | 15%[9.22 µM] | . | i | i
CC(=O)c1ccccc1OC(=O)c1c(F)cccc1F | -3% | 0% | -2% | i | i
COc1ccc(C(CNC(=O)c2c(C)nn(Cc3ccccc3)c2Cl)N2CCOCC2)cc1 (stereo not given) | -1% | -2% | -1% | i | i
COC(=O)[C@]12C[C@H](CC(=O)NCc3cccs3)C(=O)N(Cc3ccc(Cl)cc3Cl)C1=C[C@H](C(C)(C)C)O[C@@H]2C | . | . | . | i | .
O=c1[nH][nH]c2c1[C@H](c1ccc(Cl)cc1)O[C@H](C1CC1)C2 | 1% | 11µM* | . | i | i
Clc1cccc(Cc2c(-c3cccc(Cl)c3)nc3c4ccccc4ccn23)c1 | -7% | 17% | . | i | i
COC(=O)[C@@]12C[C@@H](CC(=O)NCCCN3CCCC3=O)C(=O)N(Cc3ccccc3)C1=CCC(C)(C)C2 | 3% | ? | . | i | i
COC(=O)C[C@@H]1CC[C@H]2[C@@H](COc3ccc(NS(=O)(=O)c4ccccc4F)cc3C(=O)N2C)O1 | . | . | . | i | .
COc1ccc2c(C)cc(SCC(=O)NC3CCCC3)nc2c1 | 11µM* | 19% | . | i | i
Clc1ccc(Sc2cc(Cl)c(-c3ccccc3)nn2)cc1 | -19% | 7.9µM* | 18% | i | i
CCOC(=O)Cc1csc(NC(=O)COc2ccc3ccccc3c2)n1 | 1% | 13µM* | -2% | i | ?
COc1ccc([C@H]2CC(=O)C=C(c3ccc4c(c3)OCO4)C2)cc1OC | -1% | 16% | 18% | i | i
SMILES | aSyn yeast inh | TDP43 rescue | Mito fusion yeast | FUS suppressor | Abeta yeast res
c1ccc(CN(Cc2ccccc2)C(c2ccnc3ccccc23)c2nnnn2-c2ccc3c(c2)OCCO3)cc1 (stereo not given) | 3% | 21% | . | i | i
CCCCN(C)C(=O)CSc1nnc(-c2cccnc2)n1C1CCCCC1 | . | . | . | i | .
Nc1nc(-c2ccco2)nn1C(=O)c1ccc(F)cc1 | 4% | 11µM* | 10% | i | i
FC(F)(F)c1cccc(N2CCN(c3nc4ccccc4n4cnnc34)CC2)c1 | . | 22µM* | . | i | i
O=C(OC12CCCN(C1)/C(=C/c1cccc(Cl)c1)C2)c1cccc(F)c1 (stereo not given) | . | . | . | i | .
CCCOc1ccc(CN(C(=O)c2nc(SC(C)C)ncc2Cl)C2CCS(=O)(=O)C2)cc1 (stereo not given) | . | 16% | . | 35µM* | i
O=C(NC1CCN(Cc2ccccc2)CC1)c1ccccc1Cl | -17% | 0% | -1% | i | i
Cc1cc(C)nc(Sc2ncnc3sc4c(c23)CCC4)n1 | 0% | 20µM* | -1% | i | i
Cc1cccc(C)c1NC(=O)COC(=O)c1cc(=O)c2ccccc2o1 | 3% | 5% | 2% | i | i
O=C(Nc1ccc(F)c(F)c1)c1cnn2c1NC(=C1CC1)C=C2C(F)F | -3% | . | . | . | .
Cc1ccc(S(=O)(=O)N2CCCC(c3nc4c(nnn4Cc4ccc5c(c4)OCCO5)c(=O)[nH]3)C2)cc1 (stereo not given) | -3% | -6% | 3% | i | .
COc1ccc2c(c1)CCCN2C(=O)C1CCCN(S(=O)(=O)c2ccc(C(C)(C)C)cc2)C1 (stereo not given) | . | . | . | i | .
COc1ccc(/C=C(/C(=O)c2cccs2)N2C=CC=CC2=C(C#N)C#N)cc1 | 18µM* | ? | 6% | i | i
Cc1cc2c(c(SCC(=O)N(C)c3ccccc3)n1)C(=O)OC2 | -3% | -1% | 1% | i | i
CN1CCN(C(=O)c2cnn(-c3ccccc3)c2NC(=O)c2ccccc2Cl)CC1 | -7% | 13% | -1% | . | i
O=C1CC(=O)OC(c2ccc([N+](=O)[O-])cc2)O1 | ? | 3.2µM* | . | i | i
CCn1ncc(Br)c1C(=O)Nc1sc2c(c1C(N)=O)CCC2 | 0% | -22% | 20µM* | i | i
CSc1ccc(Cn2c(C)c(C(=O)NCc3ccc4c(c3)OCO4)sc2=O)cc1 | -7% | 20µM* | . | i | ?
CS(=O)(=O)c1ncc(Cl)c(C(=O)Nc2ccc(OC(F)F)cc2)n1 | 13% | . | -22% | i | i
O=C(CCl)N1N=C(c2cccs2)CC1c1ccco1 (stereo not given) | 9% | 22µM* | -14% | i | i
CC1(C)C(=O)C=CC(=O)C(C)(C)C(=O)C=CC(=O)C(C)(C)C2=CC=C(O2)C(C)(C)C(=O)C=CC1=O | 8% | 16µM* | . | . | i
CCCCCCCCCCCCOC(=O)N1CCN(/[N+]([O-])=N/Oc2ccc([N+](=O)[O-])cc2[N+](C)=O)CC1 | -47% | . | . | . | .
COc1ccc(OC)c(/C=C/C(=O)N2CCN(S(=O)(=O)c3cc(C)ccc3C)CC2)c1 | 1% | 8% | 22% | 32µM* | i
CCOC(=O)C1=C(CCl)NC(=O)NC1c1ccc2c(c1)OCO2 (stereo not given) | 0% | 5%[1.82 µM] | -3% | i | i
COc1ccc(C2=CC(=O)CC(c3ccccc3)C2)cc1 (stereo not given) | 10% | 18µM* | 0% | i | i
SMILES | aSyn yeast inh | TDP43 rescue | Mito fusion yeast | FUS suppressor | Abeta yeast res
CC(=O)N1CCCc2cc(S(=O)(=O)N3CCC(C(=O)N(C)C4CCCCC4)CC3)ccc21 | . | 20% | . | i | i
O=C(Nc1nccs1)C(Br)C(Br)c1ccccc1 (stereo not given) | 0% | 10µM* | -12% | i | i
COc1ccc(C(=O)OCn2nnc3ccccc3c2=O)cc1 | ? | 18µM* | 25% | i | i
CN1/C(=C/C(=O)c2nc(S(C)(=O)=O)ncc2Cl)C(C)(C)c2ccccc21 | 4% | 13µM* | -22% | . | i
CSc1nn(Cc2cccc(F)c2)c(N(C(C)=O)C(C)=O)c1S(=O)(=O)c1ccccc1 | . | 35µM* | . | i | i
Cc1ccc(-n2c(SCC(=O)NN=Cc3ccc(-c4ccccc4)cc3)nnc2-c2ccccc2)cc1 | . | . | . | i | .

High-throughput results deposited in PubChem BioAssay by National Center for Advancing Translational Sciences (NCATS).
